Compounds without any hit were thinned out: in the full panel of roughly 83,000, 20% have a hit.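 Assay: single dose, 48 h. Readout: percent growth (0 = no net growth; negative = cell death). Active: <10.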 Calls of active or inactive are those of the source.
Legend:
Assay in all cases: NCI-60 one-dose screen, 48 h (100 = growth as untreated, 0 = no growth, -100 = all killed)
[1] = test system: SK-MEL-2 melanoma; conditions: 10 µM unless noted
[2] = test system: SN12C renal; conditions: 10 µM unless noted
[3] = test system: UO-31 renal; conditions: 10 µM unless noted
[4] = test system: TK-10 renal; conditions: 10 µM unless noted
[5] = test system: ACHN renal; conditions: 10 µM unless noted
[6] = test system: CAKI-1 renal; conditions: 10 µM unless noted
[7] = test system: A498 renal; conditions: 10 µM unless noted
[8] = test system: MOLT-4 leukemia; conditions: 10 µM unless noted
[9] = test system: SR leukemia; conditions: 10 µM unless noted
[10] = test system: OVCAR-8 ovarian; conditions: 10 µM unless noted
[11] = test system: OVCAR-5 ovarian; conditions: 10 µM unless noted
[12] = test system: OVCAR-4 ovarian; conditions: 10 µM unless noted
[13] = test system: SK-OV-3 ovarian; conditions: 10 µM unless noted
[14] = test system: IGROV1 ovarian; conditions: 10 µM unless noted
[15] = test system: OVCAR-3 ovarian; conditions: 10 µM unless noted
[16] = test system: NCI/ADR-RES ovarian; conditions: 10 µM unless noted
[17] = test system: RPMI-8226 leukemia; conditions: 10 µM unless noted
[18] = test system: HS 578T breast; conditions: 10 µM unless noted
[19] = test system: CCRF-CEM leukemia; conditions: 10 µM

Measured: growth

O=C(CCC(=O)N(CCO)CCO)N(CCO)CCO
inactive: [1] 102% | [2] 106% | [3] 86% | [4] 99.5% | [5] 107% | [6] 93.3% | [7] 120% | [8] 90.8% | [9] 89.8% | [10] 103% | [11] 105% | [12] 105% | [13] 99% | [14] 98.1% | [15] 97.5% | [16] 108%

CCOc1ccc(N(C)c2ccc(/C=C/C3=[N+](C)c4ccccc4C3(C)C)cc2)cc1
active: [1] -45.9% | [2] 2.99% | [3] 3.71% | [4] -16.1% | [5] -95.9% | [6] -2.85% | [8] -25.4% | [9] -26.7% | [17] -20.3% | [10] -15.8% | [14] 1.79% | [15] -72.9%
inactive: [7] 42.6% | [11] 40.1% | [12] 37.1% | [13] 16.9% | [18] 41.7% | [16] 72.9%

O=C(/C=C/c1ccc(Cl)cc1)c1ccc(Cl)cc1
inactive: [1] 97.2% | [2] 102% | [3] 76.2% | [4] 78% | [5] 109% | [6] 75.7% | [7] 82.8% | [19] 66.9% | [17] 13.7% | [10] 106% | [11] 104% | [12] 106% | [13] 104% | [14] 88.1% | [15] 89.7% | [16] 99.3%
active: [9] 9.81%

O=C(CCl)NC1c2ccccc2Oc2ccccc21
inactive: [1] 63% | [2] 81.1% | [3] 92.1% | [4] 84.4% | [5] 72.4% | [6] 64.6% | [7] 97.3% | [8] 62.6% | [9] 33.7% | [17] 50.1% | [10] 61.2% | [11] 83.9% | [12] 56.5% | [13] 85.6% | [14] 46.1% | [15] 68.6% | [18] 97.4% | [16] 101%

CCCCCCCCCCCCCCCCNC(=S)N/N=C/c1ccc(OC)cc1
inactive: [1] 107% | [2] 93.5% | [3] 78% | [4] 110% | [5] 104% | [6] 92% | [7] 113% | [8] 106% | [9] 106% | [17] 93.2% | [10] 92.1% | [11] 105% | [12] 113% | [13] 114% | [14] 106% | [15] 110% | [18] 107% | [16] 101%

C=CCC(CCC(CC=C)C(=O)OCC)C(=O)OCC (stereo unspecified)
inactive: [1] 106% | [2] 100% | [3] 88.5% | [4] 91.6% | [5] 108% | [6] 103% | [7] 120% | [8] 104% | [9] 86.7% | [17] 101% | [10] 95.2% | [11] 106% | [12] 102% | [13] 107% | [14] 102% | [15] 115% | [18] 107% | [16] 109%

CCCCCCCCCCC1OC(C)CC(C)O1 (stereo unspecified)
inactive: [1] 105% | [2] 103% | [3] 90.9% | [4] 100% | [5] 97.8% | [6] 95.7% | [7] 102% | [8] 86.7% | [9] 71.6% | [17] 99.6% | [10] 99.5% | [11] 99.2% | [12] 111% | [13] 103% | [14] 109% | [15] 98.3% | [18] 101% | [16] 105%

CCCCCCCCCCCCOC(=O)/C=C\C(=O)NC(N)=O
active: [9] 3.65% | [17] 4%
inactive: [1] 50.7% | [2] 84.3% | [3] 93% | [4] 86.9% | [5] 88.4% | [6] 90.3% | [7] 101% | [8] 45.1% | [10] 70.6% | [11] 108% | [12] 86% | [13] 97.8% | [14] 73% | [15] 92.4% | [18] 86% | [16] 88.4%

From PubChem BioAssay (NCI)
